GLP-1R inv ag – acts as inverse agonist at human GLP-1 receptor | HEK293 GLP-1R CRE-luciferase, luminescence, 24 h; GLP-1R form is constitutively active | 410,000 compounds, 1.6% hits | P43220 | Potency, µM (doses to about 38.3 µM), without a hit: top-dose activity change, negative = inhibition, hits mostly inhibitors | AID 624417; also: % is scaled to controls: 0 for no effect and ±100 for the full control effect; nearly all actives have a fitted effect of over 55% in size
Target sequence (P43220 whole entry, looked up): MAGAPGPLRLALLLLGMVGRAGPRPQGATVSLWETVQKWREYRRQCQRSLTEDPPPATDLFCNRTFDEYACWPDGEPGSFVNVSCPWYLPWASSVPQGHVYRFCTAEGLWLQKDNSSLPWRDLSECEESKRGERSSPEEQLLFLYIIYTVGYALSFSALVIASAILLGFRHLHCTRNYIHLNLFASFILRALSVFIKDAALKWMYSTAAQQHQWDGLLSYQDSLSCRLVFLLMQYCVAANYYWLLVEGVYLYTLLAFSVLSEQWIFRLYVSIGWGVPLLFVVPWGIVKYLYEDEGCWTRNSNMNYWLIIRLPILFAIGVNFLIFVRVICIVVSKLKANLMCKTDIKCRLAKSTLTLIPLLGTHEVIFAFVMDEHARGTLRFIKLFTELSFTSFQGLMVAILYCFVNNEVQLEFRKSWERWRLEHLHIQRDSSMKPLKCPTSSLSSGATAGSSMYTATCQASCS
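HEK293 cells stably co-expressing constitutively active GLP-1R and a cAMP-responsive luciferase reporter were seeded in DMEM with 10% Nu serum, given compounds after 12 h, and incubated 24 h at 37 deg C. Luminescence was then read.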
GLP1R cytotox – cytotoxicity counter-screen for GLP-1 receptor inverse agonists; 410,000 compounds, 0.13% hits; HEK293 cAMP-luciferase reporter cells, luminescence, 24 h; AID 624418; Potency, µM (top dose mostly 38.3 µM), for inactives: at the highest dose activity change, negative = inhibition, actives largely listed as inhibitors;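 also: loss of luciferase light is scored as toxicity; % is scaled to controls: 0 for no effect and ±100 for the full control effect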
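To flag toxic compounds, the library was rerun on cells for 24 hr at 37 deg C and 5% CO2. Viability-linked luminescence was captured 12 min after adding luciferase detection reagent.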
GLP-1R agonist – GLP-1 receptor (human) agonism. Potency, µM (top dose mostly 45.6 µM), for the others: top-dose activation, usual class: activators. HEK293 GLP-1R CRE-luciferase, luminescence, 4-6 h; cells express a hypersensitive GLP-1R form. 380,000 compounds, 0.007% hits. P43220. AID 624172; also: % of control where 0% means no effect
PTHR1 agonist – agonists of human PTHR1 parathyroid hormone receptor; Q03431; HEK293 GP2 PTHR1 cells, GloSensor cAMP luminescence, 1 h; Potency, µM (top dose mostly 115 µM), for the others: at the highest dose activation, actives largely listed as activators; 410,000 compounds, 0.075% hits; AID 743266; also: nearly all actives have a fitted effect of over 55% in size
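HEK-293-derived GP2 cells expressing PTHR1 and a GloSensor cAMP reporter, 3,000/well, plated overnight, given luciferin plus IBMX (each 0.5 mM as added) for 1 h at 37 °C, then compound for 1 h at 37 °C. Luminescence was read after 15 min at room temperature.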
* = called active by the depositor; ! = a repeat was not active; [ ] = remark or other dose. Rows were chosen to be rich in hits. Some 1.7% of all compounds tested hit in one or more screens of this group. Calls follow the shape of the dose curve; as a rule, active = well fitted curve in the direction sought with a large enough effect; inconclusive = small, poorly fitted or top-dose-only effect, or another doubt; inactive = no such curve, though single readings can be large; an effect the other way counts as inactive or inconclusive. Potency is read from the fitted curve at half-maximal effect.

Results for CCOC(=O)CSC1=C(C#N)C(c2ccc(C)o2)CC(=O)N1 (stereo unspecified) ?
GLP-1R inv ag: 0.56µM*; GLP1R cytotox: -28%; GLP-1R agonist: 18%; PTHR1 agonist: 6%

How did O=C(N/N=C/c1ccc(-c2ccccc2)o1)c1ccccc1O do in these assays?
GLP-1R inv ag: 10µM*; GLP1R cytotox: inconclusive; GLP-1R agonist: 6%; PTHR1 agonist: -22%

How did Cc1ccc(-c2nc3ccccn3c2Nc2ccccc2C)s1 do in these assays?
GLP-1R inv ag: inconclusive; GLP1R cytotox: -2%; GLP-1R agonist: -5%; PTHR1 agonist: -7%

How did COc1cccc(NC(=O)CN(C)CC(=O)Nc2cccc(C(F)(F)F)c2)c1 do in these assays?
GLP-1R inv ag: 7.1µM*; GLP1R cytotox: -12%; GLP-1R agonist: 26%; PTHR1 agonist: -8%

Results for CCCn1c(=S)[nH]c2cc(C(=O)N3CCN(C(=O)OCC)CC3)ccc2c1=O ?
GLP-1R inv ag: -3%; GLP1R cytotox: -5%; GLP-1R agonist: 13%; PTHR1 agonist: -8%

How did Clc1cccc(N2CCN(c3nc4ccccc4c4nc(-c5ccccc5)nn34)CC2)c1 do in these assays?
GLP-1R inv ag: -5%; GLP1R cytotox: -3%; PTHR1 agonist: inactive

How did COc1ccc(NC(=O)CN2CCN(CC(=O)Nc3ccccc3Cl)CC2)cc1Cl do in these assays?
GLP-1R inv ag: inconclusive; GLP1R cytotox: 10%; GLP-1R agonist: 23%; PTHR1 agonist: -23%

What do the screens show for `CN(C)c1cc(NC(=O)CNC(C)(C)C)c(O)c2c1C[C@@H]1C[C@H]3[C@H](N(C)C)C(=O)C(C(N)=O)=C(O)[C@@]3(O)C(=O)C1=C2O`?
GLP-1R agonist: 0%

How did O=C(Oc1coc(CSc2ncccn2)cc1=O)c1cccc([N+](=O)[O-])c1 do in these assays?
GLP-1R inv ag: 20%; GLP1R cytotox: -4%; GLP-1R agonist: 0%; PTHR1 agonist: inactive

How did O=C(CCNS(=O)(=O)c1ccc(OC(F)(F)F)cc1)Nc1cccc(S(=O)(=O)N2CCCC2)c1 do in these assays?
GLP-1R inv ag: 10µM*; GLP1R cytotox: 4%; GLP-1R agonist: -3%; PTHR1 agonist: -26%

How did CCCc1nnc(NC(=O)Cc2coc3ccc(C)cc23)s1 do in these assays?
GLP-1R inv ag: 7%; GLP1R cytotox: -6%; PTHR1 agonist: 22%

What do the screens show for `CCN1C(=O)C(CC(=O)Nc2ccc(Br)cc2)N(CCCc2ccccc2)C1=S` (stereo unspecified)?
GLP-1R inv ag: 2µM*; GLP1R cytotox: inconclusive; GLP-1R agonist: -10%; PTHR1 agonist: -36%[57.5 µM]

What do the screens show for `CCCCCN1CSC(=S)N(Cc2ccccc2)C1`?
GLP-1R inv ag: 13µM*; GLP1R cytotox: inconclusive; GLP-1R agonist: 0%; PTHR1 agonist: inactive

What do the screens show for `O=C(CC1C(=O)N(c2ccc(F)cc2)C(=O)N1Cc1ccc2c(c1)OCO2)Nc1ccc(F)cc1` (stereo unspecified)?
GLP-1R inv ag: -11%; GLP1R cytotox: 1%; PTHR1 agonist: -25%

How did CN1CCN(S(=O)(=O)c2ccc(Cc3ccc(S(=O)(=O)N4CCN(C)CC4)cc3)cc2)CC1 do in these assays?
GLP-1R inv ag: 5.6µM*; GLP1R cytotox: -1%; GLP-1R agonist: -9%; PTHR1 agonist: inactive

What do the screens show for `N#CC(c1ccccc1)C(CC(=NO)c1ccccc1)c1ccccc1` (stereo unspecified)?
GLP-1R inv ag: 8.9µM*; GLP1R cytotox: -3%; GLP-1R agonist: -6%; PTHR1 agonist: -32%

How did COC(=O)CC1(C(=O)OC)Oc2ccc(Br)cc2C(=O)N1c1cc(Cl)c(Cl)cc1Cl (stereo unspecified) do in these assays?
GLP-1R inv ag: 7.1µM*; GLP1R cytotox: 2%; GLP-1R agonist: -5%; PTHR1 agonist: -41%

Results for Cc1ccccc1-n1sc2cc(F)ccc2c1=O ?
GLP-1R inv ag: inconclusive; GLP1R cytotox: 4.5µM*; GLP-1R agonist: 4%; PTHR1 agonist: -29%

What do the screens show for `COc1ccc(-c2cc(C(F)(F)F)nc(SCC(=O)N(C)Cc3ccccc3)n2)cc1`?
GLP-1R inv ag: inconclusive; GLP1R cytotox: 1%; GLP-1R agonist: -8%; PTHR1 agonist: -21%

Results for O=C(NCc1ccccc1)c1ccc(Br)o1 ?
GLP-1R inv ag: -4%; GLP1R cytotox: -26%; GLP-1R agonist: 1%; PTHR1 agonist: 2%

What do the screens show for `O=C1C(=O)N(C2CCN(C(=O)c3ccccc3F)CC2)CCN1Cc1ccc(F)cc1`?
GLP-1R inv ag: 1%; GLP1R cytotox: -11%; PTHR1 agonist: inactive

How did Cc1ccccc1CN1C(=O)c2ccccc2Sc2ccc(C(=O)OCc3ccco3)cc21 do in these assays?
GLP-1R inv ag: inconclusive; GLP1R cytotox: 1%; GLP-1R agonist: 6%; PTHR1 agonist: -14%

Results for Cc1cccc(NC(=O)c2cccc(Cn3cc(Br)c([N+](=O)[O-])n3)c2)c1C ?
GLP-1R inv ag: 10µM*; GLP1R cytotox: -15%; GLP-1R agonist: 5%; PTHR1 agonist: -42%

Results for CC1C/C(=N\NC(=S)NC(C)C)CC(C)(C)C1 (stereo unspecified) ?
GLP-1R inv ag: 4.5µM*; GLP1R cytotox: inconclusive; GLP-1R agonist: -6%; PTHR1 agonist: inactive

Results for O=C(NCC(c1ccco1)N1CCCCC1)c1ccc(S(=O)(=O)Nc2ccccc2Cl)cc1 (stereo unspecified) ?
GLP-1R inv ag: inconclusive; GLP1R cytotox: 1%; GLP-1R agonist: 6%; PTHR1 agonist: -16%

What do the screens show for `CCOc1ccc(C(=O)OCC(=O)N(Cc2ccccc2)Cc2ccccc2)cc1OC`?
GLP-1R inv ag: 10µM*; GLP1R cytotox: -10%; GLP-1R agonist: 5%; PTHR1 agonist: -44%

How did COCCNC(=S)N/N=C(\C)c1ccc2cc(OC)ccc2c1 do in these assays?
GLP-1R inv ag: inconclusive; GLP1R cytotox: 3.2µM*; GLP-1R agonist: inconclusive; PTHR1 agonist: -14%

How did CC1CCN(c2nc(-c3ccc(C(C)(C)C)cc3)nc3ccccc23)CC1 do in these assays?
GLP-1R inv ag: inconclusive; GLP1R cytotox: 20%; PTHR1 agonist: -62%

What do the screens show for `COc1ccc(COC(=O)c2ccc(Cl)c(S(=O)(=O)N3CC(C)OC(C)C3)c2)cc1` (stereo unspecified)?
GLP-1R inv ag: 8.9µM*; GLP1R cytotox: 5%; GLP-1R agonist: 4%; PTHR1 agonist: -32%

What do the screens show for `Cc1cccc(/C=C/c2onc(C)c2S(=O)(=O)N2CCC(C(=O)N3CCC(C)CC3)CC2)c1`?
GLP-1R inv ag: 2.8µM*!; GLP1R cytotox: -4%; GLP-1R agonist: 1%; PTHR1 agonist: -1%

Results for CCOc1ccccc1CNC(=O)c1cnc2sc(N3CCCC3)nn2c1=O ?
GLP-1R inv ag: 3%; GLP1R cytotox: 10%; PTHR1 agonist: 0%

How did COc1ccc(-c2nc3cc(C(C)C)ccc3o2)cc1NC(=O)c1ccc(C)c(Cl)c1 do in these assays?
GLP-1R inv ag: 6%; GLP1R cytotox: -1%; PTHR1 agonist: inconclusive

Results for CC(C(O)c1ccccc1)N(C)CCOC(c1ccccc1)c1ccccc1 (stereo unspecified) ?
GLP-1R agonist: 10%

Source: PubChem (National Center for Advancing Translational Sciences (NCATS))
